# Assay results: PubChem BioAssay (NCATS)
# Results filed as inconclusive are left out. Entries that show only a call come without a potency. Calls of active or inactive are those of the source. Unless noted, calls follow the shape of the dose curve; as a rule, active = well fitted curve in the direction sought with a large enough effect; inconclusive = small, poorly fitted or top-dose-only effect, or another doubt; inactive = no such curve, though single readings can be large; an effect the other way counts as inactive or inconclusive.
# What was measured:
# [1] = target: Cytochrome P450 1A2 (Homo sapiens) (UniProt P05177); experiment: p450-cyp1a2 (AID 410; calls by dose curve; also: potency is read from the fitted curve at half-maximal effect)
# Cytochrome P450 1A2 (Homo sapiens), sequence (P05177 whole entry, looked up): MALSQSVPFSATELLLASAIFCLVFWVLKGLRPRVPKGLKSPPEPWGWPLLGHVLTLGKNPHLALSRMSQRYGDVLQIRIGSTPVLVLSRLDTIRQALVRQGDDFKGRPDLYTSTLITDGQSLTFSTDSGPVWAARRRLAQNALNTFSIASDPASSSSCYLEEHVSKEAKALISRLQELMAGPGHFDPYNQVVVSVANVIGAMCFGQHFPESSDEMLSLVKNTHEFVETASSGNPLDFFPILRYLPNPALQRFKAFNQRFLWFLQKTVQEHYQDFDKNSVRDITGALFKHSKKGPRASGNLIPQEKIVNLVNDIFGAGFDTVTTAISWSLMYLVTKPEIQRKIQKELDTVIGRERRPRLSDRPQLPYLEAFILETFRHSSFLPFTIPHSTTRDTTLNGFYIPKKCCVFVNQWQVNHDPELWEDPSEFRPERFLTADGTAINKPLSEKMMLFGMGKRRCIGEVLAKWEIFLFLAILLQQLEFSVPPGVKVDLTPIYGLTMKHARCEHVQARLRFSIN
# Method in brief: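 Luminescent demethylation readout: Luciferin-ME (100uM, equal to Km) turned over by 20nM CYP1A2 for 60 min at room temperature after NADPH regeneration addition, following 10 min compound preincubation. Normalization used 57 uM furafylline as full inhibition.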
# [2] = target: Mitogen-activated protein kinase 10 (Mus musculus) (UniProt Q61831); experiment: JNK3 AlphaScreen Assay (AID 530; active = well fitted curve in either direction with a large enough effect, not every such curve was filed as active;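 also: kinase came from lysate of stimulated human HepG2 cells; signal reports phosphorylation of biotinylated GST-cJun 1-79 at Ser73 with 10 µM ATP; series mostly up to about 57 µM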)
# Method in brief: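 Activity was read by AlphaScreen after JNK3-containing HepG2 lysate (cytokine pre-activated) phosphorylated biotinylated GST-cJun with 10 uM ATP at room temperature. Phospho-Ser73 cJun antibody with Protein-A acceptor beads provided detection.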
# [3] = target: 3',5'-cyclic-AMP phosphodiesterase 4B (Homo sapiens) (UniProt Q07343); experiment: qHTS Assay for Inhibitors of PDE-IV (AID 607; active = well fitted activation curve with a large enough effect in the main read-out, with a control signal flat, not every such curve was filed as active)
# 3',5'-cyclic-AMP phosphodiesterase 4B (Homo sapiens), sequence (Q07343 whole entry, looked up): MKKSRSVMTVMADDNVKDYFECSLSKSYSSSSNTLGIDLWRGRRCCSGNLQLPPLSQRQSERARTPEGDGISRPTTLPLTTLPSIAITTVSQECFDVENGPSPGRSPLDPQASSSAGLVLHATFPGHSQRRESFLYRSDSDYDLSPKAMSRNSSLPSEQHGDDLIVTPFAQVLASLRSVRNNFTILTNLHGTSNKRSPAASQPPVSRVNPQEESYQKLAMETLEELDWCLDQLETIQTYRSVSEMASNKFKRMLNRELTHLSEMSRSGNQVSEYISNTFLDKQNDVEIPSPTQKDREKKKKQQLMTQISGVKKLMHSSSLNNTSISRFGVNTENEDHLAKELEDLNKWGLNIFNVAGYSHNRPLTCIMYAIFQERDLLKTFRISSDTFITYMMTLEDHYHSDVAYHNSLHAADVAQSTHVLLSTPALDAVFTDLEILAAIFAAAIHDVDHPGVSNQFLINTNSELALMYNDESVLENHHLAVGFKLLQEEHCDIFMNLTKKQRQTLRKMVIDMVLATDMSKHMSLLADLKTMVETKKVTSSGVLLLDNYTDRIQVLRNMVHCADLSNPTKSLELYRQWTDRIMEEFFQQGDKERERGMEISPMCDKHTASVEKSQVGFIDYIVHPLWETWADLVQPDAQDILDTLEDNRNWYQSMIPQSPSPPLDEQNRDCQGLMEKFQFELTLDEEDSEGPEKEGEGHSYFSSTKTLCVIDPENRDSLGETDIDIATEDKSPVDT
# Method in brief: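 Live HEK293 cells with a modified cyclic nucleotide-gated (CNG) channel report intracellular cAMP via membrane-potential dye fluorescence (ex 535/em 590 nm). Endogenous PDE-IV was targeted. Compounds were tested at up to 22.9 uM final; RO 20-1724 100 uM served as control.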
# [4] = target: Cytochrome P450 3A4 (Homo sapiens) (UniProt P08684); experiment: qHTS Assay for Activators of Cytochrome P450 3A4 (AID 885); also: nearly all actives have a fitted effect of over 65% in size
# Cytochrome P450 3A4 (Homo sapiens), sequence (P08684 whole entry, looked up): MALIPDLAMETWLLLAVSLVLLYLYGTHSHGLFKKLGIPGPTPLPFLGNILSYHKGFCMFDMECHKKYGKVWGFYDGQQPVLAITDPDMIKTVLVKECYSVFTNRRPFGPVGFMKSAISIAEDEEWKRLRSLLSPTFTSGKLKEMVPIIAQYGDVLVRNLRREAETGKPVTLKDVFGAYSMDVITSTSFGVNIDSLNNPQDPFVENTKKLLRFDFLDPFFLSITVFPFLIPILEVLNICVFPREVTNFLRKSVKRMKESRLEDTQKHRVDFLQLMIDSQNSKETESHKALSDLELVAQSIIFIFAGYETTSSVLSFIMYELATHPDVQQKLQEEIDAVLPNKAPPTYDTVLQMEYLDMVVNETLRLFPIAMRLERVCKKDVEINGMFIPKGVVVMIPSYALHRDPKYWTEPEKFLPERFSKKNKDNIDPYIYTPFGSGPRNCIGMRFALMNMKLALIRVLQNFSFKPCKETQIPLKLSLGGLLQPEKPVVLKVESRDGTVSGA
# Method in brief: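 Using 20nM recombinant human CYP3A4 in potassium phosphate (200mM), substrate Luciferin-PPXE at 25uM, luminescent luciferin detection followed a 60-min RT NADPH reaction; data scaled to 57 uM ketoconazole.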
# [5] = target: Cytochrome P450 3A4 (Homo sapiens) (UniProt P08684); experiment: qHTS Assay for Inhibitors and Substrates of Cytochrome P450 3A4 (AID 884); also: nearly all actives have a fitted effect of over 50% in size; also: potency is read from the fitted curve at half-maximal effect
# Method in brief: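 Luminescent readout of luciferin produced by CYP3A4 (20 nM) dealkylation of Luciferin-PPXE, 25 uM (its KM). NADPH-driven reaction ran 60 min at RT after 10 min compound preincubation; data scaled to 57 uM ketoconazole as 100% inhibition.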
# [6] = target: Cytochrome P450 2C19 (Homo sapiens) (UniProt P33261); experiment: qHTS Assay for Inhibitors and Substrates of Cytochrome P450 2C19 (AID 899); also: nearly all actives have a fitted effect of over 60% in size; also: potency is read from the fitted curve at half-maximal effect
# Cytochrome P450 2C19 (Homo sapiens), sequence (P33261 whole entry, looked up): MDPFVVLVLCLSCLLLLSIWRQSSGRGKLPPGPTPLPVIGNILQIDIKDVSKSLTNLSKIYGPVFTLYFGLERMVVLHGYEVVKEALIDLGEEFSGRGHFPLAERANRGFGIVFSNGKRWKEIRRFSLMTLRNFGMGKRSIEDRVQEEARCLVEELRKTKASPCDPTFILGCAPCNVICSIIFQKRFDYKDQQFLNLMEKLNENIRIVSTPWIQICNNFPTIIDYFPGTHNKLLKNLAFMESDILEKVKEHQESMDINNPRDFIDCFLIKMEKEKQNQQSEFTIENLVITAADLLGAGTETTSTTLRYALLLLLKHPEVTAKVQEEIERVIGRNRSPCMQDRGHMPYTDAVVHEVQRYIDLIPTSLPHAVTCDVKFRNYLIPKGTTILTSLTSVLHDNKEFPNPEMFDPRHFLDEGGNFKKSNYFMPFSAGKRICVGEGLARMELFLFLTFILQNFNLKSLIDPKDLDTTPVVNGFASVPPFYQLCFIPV
# Method in brief: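 Signal comes from luciferase acting on luciferin released by CYP2C19-mediated hydroxylation of Luciferin-H EGE, 10uM (KM). Assay mix: 5nM enzyme, 50mM KPO4; 60 min at 37C with NADPH regeneration. Data normalized against 57uM ketoconazole.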
# [7] = target: Cytochrome P450 2D6 (Homo sapiens) (UniProt P10635); experiment: qHTS Assay for Inhibitors and Substrates of Cytochrome P450 2D6 (AID 891); also: nearly all actives have a fitted effect of over 60% in size; also: potency is read from the fitted curve at half-maximal effect
# Cytochrome P450 2D6 (Homo sapiens), sequence (P10635 whole entry, looked up): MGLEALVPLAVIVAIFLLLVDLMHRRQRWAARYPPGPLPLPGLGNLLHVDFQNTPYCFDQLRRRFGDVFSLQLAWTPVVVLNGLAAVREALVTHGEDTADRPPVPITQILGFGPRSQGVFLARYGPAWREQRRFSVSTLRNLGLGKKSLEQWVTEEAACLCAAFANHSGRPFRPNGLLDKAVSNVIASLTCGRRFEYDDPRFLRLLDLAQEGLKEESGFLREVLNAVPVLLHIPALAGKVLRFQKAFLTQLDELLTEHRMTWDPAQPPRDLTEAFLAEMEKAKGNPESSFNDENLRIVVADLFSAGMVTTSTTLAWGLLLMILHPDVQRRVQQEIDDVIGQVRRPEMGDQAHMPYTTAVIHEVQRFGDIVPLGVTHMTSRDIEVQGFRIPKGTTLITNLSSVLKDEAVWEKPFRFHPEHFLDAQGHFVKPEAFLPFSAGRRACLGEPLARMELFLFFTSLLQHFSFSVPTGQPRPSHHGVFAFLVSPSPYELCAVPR
# Method in brief: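 Luminescent read-out of luciferin formed by 5 nM human CYP2D6 demethylating 30 uM Luciferin-ME EGE (Km level) over 60 min at room temperature after NADPH regeneration addition. Data normalized to full inhibition by 1.43 uM quinidine.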
# [8] = target: Cytochrome P450 2C9 (Homo sapiens) (UniProt P11712); experiment: qHTS Assay for Inhibitors and Substrates of Cytochrome P450 2C9 (AID 883); also: potency is read from the fitted curve at half-maximal effect; nearly all actives have a fitted effect of over 60% in size
# Cytochrome P450 2C9 (Homo sapiens), sequence (P11712 whole entry, looked up): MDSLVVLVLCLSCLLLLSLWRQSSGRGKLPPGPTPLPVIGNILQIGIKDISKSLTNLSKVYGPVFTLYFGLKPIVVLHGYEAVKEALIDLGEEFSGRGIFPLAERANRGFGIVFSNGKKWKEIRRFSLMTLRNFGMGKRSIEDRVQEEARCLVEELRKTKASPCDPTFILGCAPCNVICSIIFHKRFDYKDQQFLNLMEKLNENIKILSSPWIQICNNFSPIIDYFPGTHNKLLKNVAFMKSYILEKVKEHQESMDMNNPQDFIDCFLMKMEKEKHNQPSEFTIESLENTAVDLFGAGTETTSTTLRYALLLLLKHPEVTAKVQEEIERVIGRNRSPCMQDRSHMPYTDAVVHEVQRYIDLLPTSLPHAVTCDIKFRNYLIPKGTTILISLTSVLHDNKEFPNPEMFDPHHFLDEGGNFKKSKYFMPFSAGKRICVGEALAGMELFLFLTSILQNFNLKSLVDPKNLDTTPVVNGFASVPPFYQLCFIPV
# Method in brief: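 Signal: luciferase luminescence reporting luciferin produced by CYP2C9. Conditions: 10nM enzyme, Luciferin-H 100uM at KM, 25mM KPO4, 37C, 60 min NADPH-driven reaction. Reference: 57uM sulphaphenazole as 100% inhibition.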
SMILES,Potency [1],Potency [2],Potency [3],Potency [4],Potency [5],Potency [6],Potency [7],Potency [8]
C[C@@H](C(=O)O)[C@@H]1C[C@@]1(C)[C@@H](NC(=O)OCc1ccccc1)c1ccccc1,inactive,inactive,inactive,inactive,–,–,–,–
COC(=O)[C@@]1(Cc2ccccc2)[C@H]2c3cc(C(=O)N4CCCC4)n(Cc4ccc(C)o4)c3C[C@H]2CN1C(=O)c1ccccc1,12.6 µM (active),inactive,inactive,inactive,2 µM (active),2.51 µM (active),–,–
C[C@@H](C(=O)Nc1ccc2ccccc2c1)[C@H]1C[C@]1(C)[C@H](NS(=O)(=O)c1ccc2ccccc2c1)c1ccccc1,inactive,inactive,inactive,inactive,7.94 µM (active),–,3.16 µM (active),–
Cc1c2c(nc3ccccc13)-c1cccc(=O)n1C2,0.1 µM (active),inactive,inactive,inactive,–,–,–,–
COC(=O)[C@@]1(Cc2ccc(F)cc2)[C@@H]2C(=CC(=O)[C@H]2CC(=O)C(=O)N(C)C)CN1C(=O)c1ccccc1,inactive,inactive,inactive,inactive,–,–,–,–
COC(=O)C1CC1C(NC(=O)[C@H]1CCCCN1)c1ccccc1 (some centres not stated),inactive,inactive,inactive,inactive,–,–,–,–
C[C@@H](C(=O)NCCF)[C@H]1C[C@]1(C)[C@H](NC(=O)OCc1ccccc1)c1ccccc1,15.8 µM (active),inactive,inactive,inactive,3.98 µM (active),–,6.31 µM (active),–
COC(=O)[C@@]1(Cc2ccccc2)[C@H]2c3cc(C(=O)N4CCCC4)n(Cc4cccc5ccccc45)c3C[C@H]2CN1C(=O)c1ccccc1,15.8 µM (active),inactive,inactive,inactive,1.58 µM (active),2.51 µM (active),–,–
C[C@@H](C(=O)Nc1ccc2ccccc2c1)[C@H]1C[C@]1(C)[C@H](NC(=O)Oc1ccc(F)cc1)c1ccccc1,inactive,inactive,inactive,inactive,0.794 µM (active),–,2.51 µM (active),–
O=C(NCc1nc2ccccc2[nH]1)[C@H]1C[C@@H]1[C@H](NP(=O)(c1ccccc1)c1ccccc1)c1ccccc1,15.8 µM (active),inactive,inactive,inactive,–,–,–,–
CC[C@H]1C2=C3C(CC[C@H]4C(OCc5ccc(F)cc5C(F)(F)F)OC[C@](C)([C@@H]34)N(C(=O)OC(C)(C)C)C2)C2COC(=O)OCC21 (some centres not stated),inactive,inactive,inactive,inactive,–,–,–,–
CC1=C(C(=O)OCc2ccccc2)C(c2ccc(Cl)cc2)NC(=O)N1CCCCCC(=O)O (configuration not stated),25.1 µM (active),inactive,inactive,inactive,–,–,–,–
COC(=O)C1CC1C(NC(=O)[C@@H]1CCCN1)c1ccccc1 (some centres not stated),15.8 µM (active),inactive,inactive,inactive,–,–,–,–
C[C@@]1(C(NC(=O)Cc2ccccc2)c2ccc(-c3ccccc3)cc2)C[C@H]1C1CCCCC1 (some centres not stated),inactive,inactive,inactive,inactive,–,–,–,–
C[C@@H](C(=O)Nc1ccc2ccccc2c1)[C@@H]1C[C@@]1(C)[C@@H](NC(=O)Oc1ccc(F)cc1)c1ccccc1,inactive,inactive,inactive,inactive,–,–,–,–
COC(=O)[C@H]1C[C@@H]1[C@H](NC(=O)c1ccccc1)c1ccccc1,15.8 µM (active),inactive,inactive,–,inactive,7.94 µM (active),–,–
O=C(N[C@@H](c1ccccc1)[C@@H]1C[C@H]1C(=O)NCc1ccccn1)OCc1ccccc1,10 µM (active),inactive,inactive,inactive,6.31 µM (active),7.94 µM (active),–,–
COC(=O)[C@H]1C[C@@H]1[C@H](NC(=O)c1cnccn1)c1ccccc1,15.8 µM (active),inactive,inactive,inactive,–,–,–,–
COC(=O)[C@@H]1C[C@H]1[C@@H](NC(=O)c1cc(C)on1)c1ccccc1,20 µM (active),inactive,inactive,inactive,–,–,–,–
C[C@@H](C(=O)NCc1ccc(S(C)(=O)=O)cc1)[C@H]1C[C@]1(C)[C@H](NC(=O)OCc1ccccc1)c1ccccc1,12.6 µM (active),inactive,inactive,inactive,3.16 µM (active),–,0.398 µM (active),–
CCCc1cc2c(n1CCc1ccc(Cl)cc1)C(C)C1CN(C(=O)c3ccccc3)C(C)(C(=O)OC)C21 (configuration not stated),25.1 µM (active),inactive,inactive,inactive,5.01 µM (active),6.31 µM (active),5.01 µM (active),–
CCC/C=C(\CCC)C(NC(=O)c1ccc(C(F)(F)F)cc1)c1ccc(C(F)(F)F)cc1 (configuration not stated),inactive,inactive,inactive,inactive,–,–,–,–
COC(=O)[C@@]1(Cc2ccc(F)cc2)[C@@H]2C(=CC(=O)[C@H]2CC(=O)C(=O)N2CCCC2)CN1C(=O)c1ccccc1,inactive,inactive,inactive,inactive,–,–,–,–

SMILES,Potency [1],Potency [2],Potency [3],Potency [4],Potency [5],Potency [6],Potency [7],Potency [8]
CC(=O)N[C@H](c1ccccc1)[C@@]1(C)C[C@@H]1[C@@H](C)C(=O)Nc1ccc2ccccc2c1,15.8 µM (active),inactive,inactive,inactive,7.94 µM (active),5.01 µM (active),2 µM (active),–
CC[C@H]1C2=C3C(CC[C@H]4C(OC)OC[C@](C)([C@@H]34)N(C(=O)OC(C)(C)C)C2)C(CO)C1CO (some centres not stated),12.6 µM (active),inactive,inactive,inactive,–,inactive,–,–
CCCC[C@@H]1C[C@H]1C(NC(=O)c1cccs1)c1ccc(C(F)(F)F)cc1 (some centres not stated),2 µM (active),inactive,–,inactive,3.16 µM (active),inactive,–,1.58 µM (active)
c1ccc2c(c1)Cc1cc3ccccc3nc1-2,0.1 µM (active),inactive,–,inactive,20 µM (active),–,12.6 µM (active),10 µM (active)
COC(=O)[C@@]1(Cc2ccc(F)cc2)[C@H]2c3cc(C(=O)N4CCCC4)n(CCc4ccc(OC)c(Br)c4)c3C[C@H]2CN1C(=O)c1ccccc1,15.8 µM (active),inactive,–,inactive,2.51 µM (active),5.01 µM (active),–,3.16 µM (active)
C[C@@H](C(=O)Nc1ccc2ccccc2c1)[C@H]1C[C@]1(C)[C@H](NS(=O)(=O)c1ccc(-c2ccccc2)cc1)c1ccccc1,15.8 µM (active),inactive,inactive,inactive,–,–,2 µM (active),–
CCCCCC1=C2CNC(Cc3ccccc3)(C(=O)OC)C=C2C(C)C1=O (configuration not stated),15.8 µM (active),inactive,inactive,inactive,–,6.31 µM (active),–,–
CCC[C@@H]1C[C@@]1(CCC)C(NC(=O)c1ccco1)c1ccc(Cl)cc1 (some centres not stated),25.1 µM (active),inactive,inactive,inactive,–,3.16 µM (active),3.98 µM (active),–
CC[C@@H]1OC(=O)[C@@H](C)[C@H](O[C@@H]2C[C@@](C)(OC)[C@@H](O)[C@H](C)O2)[C@H](C)[C@H](O[C@@H]2O[C@@H](C)C[C@@H](N(C)C)[C@H]2O)[C@@](C)(O)C[C@H](C)C(=O)[C@@H](C)[C@H](O)[C@@]1(C)O,inactive,inactive,inactive,–,–,inactive,inactive,–
C[C@H](CO)NC(=O)[C@H]1C[C@@H]1[C@H](NP(=O)(c1ccccc1)c1ccccc1)c1ccccc1,inactive,inactive,inactive,inactive,–,–,–,–
c1ccc2c(c1)Cc1cc3cc4c(cc3nc1-2)OCO4,0.501 µM (active),inactive,–,inactive,1 µM (active),1.26 µM (active),1.26 µM (active),3.98 µM (active)
COc1ccc2nc3c(cc2c1)Cc1ccccc1-3,0.251 µM (active),inactive,–,inactive,6.31 µM (active),2.51 µM (active),6.31 µM (active),6.31 µM (active)
C/C(=C\C1CCCCC1)C(NC(=O)c1ccc(C(F)(F)F)cc1)c1ccc(-c2ccccc2)cc1 (configuration not stated),inactive,inactive,inactive,inactive,–,–,–,–
C[C@@H](C(=O)O)[C@H]1C[C@]1(C)[C@H](NC(=O)OCc1ccccc1)c1ccccc1,inactive,inactive,inactive,inactive,–,7.94 µM (active),–,–
COC(=O)[C@@]1(Cc2ccc(F)cc2)[C@H]2c3cc(C(=O)N4CCCC4)n(CCc4ccc(O)c(O)c4)c3C[C@H]2CN1C(=O)c1ccccc1,20 µM (active),inactive,–,inactive,2.51 µM (active),–,–,3.16 µM (active)
COC(=O)[C@H](C)[C@@H]1C[C@@]1(C)[C@@H](NC(=O)OCc1ccccc1)c1ccccc1,15.8 µM (active),inactive,–,inactive,–,0.316 µM (active),–,5.01 µM (active)
COC(=O)[C@@]1(Cc2ccccc2)[C@H]2c3cc(C(=O)N4CCCC4)n(Cc4ccc(O)c(OC)c4)c3C[C@H]2CN1C(=O)c1ccccc1,25.1 µM (active),inactive,–,inactive,2 µM (active),0.501 µM (active),–,2.51 µM (active)
CC[C@H]1C(=O)OC[C@@H]1Cc1cncn1C,inactive,inactive,inactive,–,–,inactive,inactive,–
CCc1c2c(nc3ccc(OC)cc13)COC2,0.794 µM (active),inactive,inactive,inactive,–,–,–,–
C[C@@H](C(=O)NCc1ccccn1)[C@@H]1C[C@@]1(C)[C@@H](NC(=O)OCc1ccccc1)c1ccccc1,20 µM (active),inactive,inactive,inactive,–,2.51 µM (active),–,–
CCCC[C@@H]1C[C@H]1C(NC(=O)c1ccco1)c1ccc(C(=O)OC)cc1 (some centres not stated),3.98 µM (active),inactive,–,inactive,–,–,–,0.794 µM (active)
CCC/C=C(\CCC)C(NS(=O)(=O)c1cccc2cccnc12)c1ccc(-c2ccccc2)cc1 (configuration not stated),0.794 µM (active),inactive,–,inactive,3.16 µM (active),–,–,2 µM (active)
